# From PubChem BioAssay AID1159580 (chemical genetic matrix, 2015)
# Values joined by “and” are separate entries in the source; they are usually repeats but may differ in a detail not shown here. Equal values may be shown once. The whole screen tested about 5,500 compounds, of which about 2,000 (36%) were called active. Inconclusive results (about 18%) are left out. The list shows a part of the results. Unmarked numbers belong to inactive results. Cut-off read from the data, not from the text of the source: active = normalized growth mostly below about 0.91 (no sharp cut-off); inconclusive = no clear call, values can overlap the other calls; inactive = mostly above about 0.92.
# Experiment: chemical genetic growth profiling, strain panel (AID 1159580);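 note: tested at 20 µM; growth read once vehicle control cultures reached saturation at 30 °C; 1 = growth at the plate median or of vehicle wells; lower values mean less growth of the strain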
# Details: S. cerevisiae deletion strains, growth OD
smiles,measurement,setting,value
O=C1CC[C@]23C=CC(=O)NCCCCNCCCNC(=O)/C=C/c4ccc(c2c4)O[C@@H]3C1,normalized growth,"locus YAL021C, strain ccr4, hits give low values",1.02
same,normalized growth,"locus YAL026C, strain drs2, hits give low values",1.04
same,normalized growth,"locus YAL030W, strain snc1, hits give low values",1.01
same,normalized growth,"locus YBL061C, strain skt5, hits give low values",1.02
same,normalized growth,"locus YBR009C, strain hhf1, hits give low values",1.03
same,normalized growth,"locus YBR021W, strain FUR4, hits give low values",0.999
same,normalized growth,"locus YBR023C, strain chs3, hits give low values",1.02
same,normalized growth,"locus YBR171W, strain sec66, hits give low values",1.01
same,normalized growth,"locus YBR229C, strain ROT2, hits give low values",1.01
same,normalized growth,"locus YBR231C, strain swc5, hits give low values",1.01
same,normalized growth,"locus YBR279W, strain paf1, hits give low values",1
same,normalized growth,"locus YCL011C, strain gbp2, hits give low values",1
same,normalized growth,"locus YCL016C, strain dcc1, hits give low values",1.03
same,normalized growth,"locus YCL029C, strain bik1, hits give low values",0.997
same,normalized growth,"locus YCL061C, strain MRC1, hits give low values",1
same,normalized growth,"locus YCL069W, strain vba3, hits give low values",1.01
same,normalized growth,"locus YCR088W, strain abp1, hits give low values",1.02
same,normalized growth,"locus YDL005C, strain med2, hits give low values",1.02
same,normalized growth,"locus YDL035C, strain GPR1, hits give low values",1.05
same,normalized growth,"locus YDL040C, strain nat1, hits give low values",1
same,normalized growth,"locus YDL074C, strain BRE1, hits give low values",1.05
same,normalized growth,"locus YDL101C, strain DUN1, hits give low values",1
same,normalized growth,"locus YDL134C, strain PPH21, hits give low values",0.954
same,normalized growth,"locus YDL185W, strain tfp1, hits give low values",0.993
same,normalized growth,"locus YDL192W, strain arf1, hits give low values",1.02
same,normalized growth,"locus YDR001C, strain nth1, hits give low values",1.01
same,normalized growth,"locus YDR069C, strain doa4, hits give low values",1.03
same,normalized growth,"locus YDR101C, strain arx1, hits give low values",0.997
same,normalized growth,"locus YDR137W, strain rgp1, hits give low values",0.993
same,normalized growth,"locus YDR150W, strain NUM1, hits give low values",1.01
same,normalized growth,"locus YDR159W, strain sac3, hits give low values",1.03
same,normalized growth,"locus YDR162C, strain NBP2, hits give low values",1.02
same,normalized growth,"locus YDR195W, strain ref2",1.02
same,normalized growth,"locus YDR297W, strain sur2, hits give low values",1.01
same,normalized growth,"locus YDR318W, strain mcm21, hits give low values",1.01
same,normalized growth,"locus YDR334W, strain swr1, hits give low values",1.01
same,normalized growth,"locus YDR335W, strain msn5, hits give low values",1.03
same,normalized growth,"locus YDR388W, hits give low values",0.993
same,normalized growth,"locus YDR392W, strain spt3, hits give low values",1.01
same,normalized growth,"locus YDR502C, strain sam2, hits give low values",0.963
same,normalized growth,"locus YEL003W, strain gim4, hits give low values",1.01
same,normalized growth,"locus YEL037C, strain rad23, hits give low values",1.02
same,normalized growth,"locus YEL061C, strain CIN8 (second series), hits give low values",1.01
same,normalized growth,"locus YEL061C, strain CIN8, hits give low values",1.01
same,normalized growth,"locus YER015W, strain faa2, hits give low values",1.01
same,normalized growth,"locus YER016W, strain bim1, hits give low values",1.02
same,normalized growth,"locus YER110C, hits give low values",0.981
same,normalized growth,"locus YER111C, strain swi4, hits give low values",1.01
same,normalized growth,"locus YER155C, strain BEM2 (second series), hits give low values",1.01
same,normalized growth,"locus YER155C, strain BEM2, hits give low values",1.01
same,normalized growth,"locus YER167W, strain BCK2, hits give low values",1.02
same,normalized growth,"locus YFR010W, strain ubp6, hits give low values",1.02
same,normalized growth,"locus YGL078C, strain dbp3, hits give low values",0.987
same,normalized growth,"locus YGL086W, strain mad1, hits give low values",0.99
same,normalized growth,"locus YGL167C, strain pmr1, hits give low values",1.03
same,normalized growth,"locus YGL173C, strain kem1, hits give low values",1.02
same,normalized growth,"locus YGL227W, strain vid30, hits give low values",1.02
same,normalized growth,"locus YGL240W, strain doc1, hits give low values",1.02
same,normalized growth,"locus YGL248W, strain PDE1, hits give low values",1
same,normalized growth,"locus YGL253W, strain hxk2, hits give low values",1.02
same,normalized growth,"locus YGR135W, strain pre9, hits give low values",0.951
same,normalized growth,"locus YGR252W, strain gcn5, hits give low values",0.903
same,normalized growth,"locus YHR013C, strain ard1, hits give low values",1.41 [resistant] (active)
same,normalized growth,"locus YHR027C, strain rpn1, hits give low values",1
same,normalized growth,"locus YHR030C, strain SLT2, hits give low values",1.05
same,normalized growth,"locus YHR079C, strain IRE1 (second series), hits give low values",0.995
same,normalized growth,"locus YHR079C, strain IRE1, hits give low values",1.04
same,normalized growth,"locus YHR094C, strain hxt1, hits give low values",0.993
same,normalized growth,"locus YHR129C, strain ARP1, hits give low values",1.01
same,normalized growth,"locus YHR142W, strain chs7, hits give low values",1.01
same,normalized growth,"locus YHR200W, strain rpn10, hits give low values",0.963
same,normalized growth,"locus YIL066C, strain RNR3, hits give low values",1.04
same,normalized growth,"locus YIL073C, strain SPO22, hits give low values",0.97
same,normalized growth,"locus YIL125W, strain kgd1, hits give low values",0.988
same,normalized growth,"locus YIR030C, strain dcg1, hits give low values",0.997
same,normalized growth,"locus YJL092W, strain hpr5, hits give low values",1.01
same,normalized growth,"locus YJL095W, strain BCK1 (second series), hits give low values",1.04
same,normalized growth,"locus YJL095W, strain BCK1, hits give low values",1.01 and 1.04
same,normalized growth,"locus YJL115W, strain asf1, hits give low values",1.02
same,normalized growth,"locus YJL129C, strain trk1, hits give low values",1.01
same,normalized growth,"locus YJL134W, strain LCB3, hits give low values",1.01
same,normalized growth,"locus YJL154C, strain vps35, hits give low values",1.01
same,normalized growth,"locus YJL164C, strain tpk1, hits give low values",0.974
same,normalized growth,"locus YJL166W, strain qcr8, hits give low values",1.04
same,normalized growth,"locus YJL168C, strain set2, hits give low values",1
same,normalized growth,"locus YJL187C, strain SWE1 (second series), hits give low values",0.99
same,normalized growth,"locus YJR043C, strain POL32, hits give low values",1.04
same,normalized growth,"locus YJR066W, strain TOR1, hits give low values",0.98
same,normalized growth,"locus YKL009W, strain mrt4, hits give low values",1.04
same,normalized growth,"locus YKL068W, hits give low values",0.993
same,normalized growth,"locus YKL085W, strain MDH1 (second series), hits give low values",0.997
same,normalized growth,"locus YKL085W, strain MDH1, hits give low values",0.997
same,normalized growth,"locus YKL160W, strain elf1, hits give low values",1.04
same,normalized growth,"locus YKR001C, strain vps1, hits give low values",0.977
same,normalized growth,"locus YKR026C, strain gcn3, hits give low values",1.01
same,normalized growth,"locus YKR091W, strain srl3, hits give low values",1.01
same,normalized growth,"locus YLL001W, strain dnm1, hits give low values",0.965
same,normalized growth,"locus YLL026W, hits give low values",1.01
same,normalized growth,"locus YLL041C, strain sdh2, hits give low values",1.01
same,normalized growth,"locus YLR027C, strain aat2, hits give low values",1.01
same,normalized growth,"locus YLR039C, strain RIC1, hits give low values",1.08
same,normalized growth,"locus YLR058C, strain SHM2, hits give low values",1.01
same,normalized growth,"locus YLR102C, strain apc9, hits give low values",0.985
same,normalized growth,"locus YLR113W, strain HOG1, hits give low values",0.962
same,normalized growth,"locus YLR221C, strain rsa3, hits give low values",1.01
same,normalized growth,"locus YLR258W, strain gsy2, hits give low values",1.01
same,normalized growth,"locus YLR262C, strain YPT6 (second series), hits give low values",1
same,normalized growth,"locus YLR268W, strain sec22, hits give low values",1.01
same,normalized growth,"locus YLR320W, strain mms22, hits give low values",1.04
same,normalized growth,"locus YLR330W, strain CHS5, hits give low values",1.01
same,normalized growth,"locus YLR342W, strain FKS1 (second series), hits give low values",1.04
same,normalized growth,"locus YLR342W, strain FKS1, hits give low values",1
same,normalized growth,"locus YLR357W, strain rsc2, hits give low values",1.01
same,normalized growth,"locus YLR370C, strain arc18, hits give low values",1.02
same,normalized growth,"locus YLR371W, strain rom2, hits give low values",1
same,normalized growth,"locus YLR384C, strain iki3, hits give low values",1
same,normalized growth,"locus YLR418C, strain cdc73, hits give low values",0.959
same,normalized growth,"locus YML016C, strain PPZ1, hits give low values",1.01
same,normalized growth,"locus YML032C, strain rad52, hits give low values",0.993
same,normalized growth,"locus YML120C, strain ndi1, hits give low values",0.993
same,normalized growth,"locus YML124C, strain tub3, hits give low values",0.988
same,normalized growth,"locus YMR058W, strain fet3, hits give low values",1.02
same,normalized growth,"locus YMR078C, strain ctf18, hits give low values",0.986
same,normalized growth,"locus YMR125W, strain sto1, hits give low values",1
same,normalized growth,"locus YMR129W, hits give low values",1
same,normalized growth,"locus YMR205C, strain PFK2, hits give low values",1.01
same,normalized growth,"locus YMR223W, strain ubp8, hits give low values",0.969
same,normalized growth,"locus YMR231W, strain pep5, hits give low values",1.02
same,normalized growth,"locus YMR307W, strain GAS1, hits give low values",1.05
same,normalized growth,"locus YNL067W, strain RPL9B, hits give low values",0.976
same,normalized growth,"locus YNL071W, strain lat1, hits give low values",1.02
same,normalized growth,"locus YNL153C, strain GIM3, hits give low values",0.996
same,normalized growth,"locus YNL183C, strain NPR1, hits give low values",0.99
same,normalized growth,"locus YNL209W, strain ssb2, hits give low values",1.01
same,normalized growth,"locus YNL233W, strain BNI4, hits give low values",0.998
same,normalized growth,"locus YNL248C, strain rpa49, hits give low values",1.03
same,normalized growth,"locus YNL250W, strain rad50, hits give low values",0.959
same,normalized growth,"locus YNL271C, strain bni1, hits give low values",0.999
same,normalized growth,"locus YNL298W, strain CLA4, hits give low values",0.997
same,normalized growth,"locus YNL307C, strain MCK1, hits give low values",0.983
same,normalized growth,"locus YNL322C, strain KRE1 (second series), hits give low values",1.01
same,normalized growth,"locus YNL322C, strain KRE1, hits give low values",1.01
same,normalized growth,"locus YNR049C, strain mso1, hits give low values",1.03
same,normalized growth,"locus YNR052C, strain pop2, hits give low values",0.972
same,normalized growth,"locus YOL006C, strain TOP1, hits give low values",1.09
same,normalized growth,"locus YOL012C, strain htz1",0.612
same,normalized growth,"locus YOL147C, strain pex11, hits give low values",0.99
same,normalized growth,"locus YOR001W, strain rrp6, hits give low values",1.03
same,normalized growth,"locus YOR061W, strain CKA2, hits give low values",1.02
same,normalized growth,"locus YOR069W, strain VPS5, hits give low values",1
same,normalized growth,"locus YOR070C, strain gyp1, hits give low values",1.02
same,normalized growth,"locus YOR080W, strain dia2, hits give low values",1.01
same,normalized growth,"locus YOR083W, strain WHI5, hits give low values",1.01
same,normalized growth,"locus YOR106W, strain vam3, hits give low values",1.01
same,normalized growth,"locus YOR136W, strain idh2, hits give low values",0.979
same,normalized growth,"locus YOR144C, strain elg1, hits give low values",0.987
same,normalized growth,"locus YOR184W, strain ser1, hits give low values",1.03
same,normalized growth,"locus YOR231W, strain MKK1, hits give low values",1.03
same,normalized growth,"locus YOR265W, strain rbl2, hits give low values",0.991
same,normalized growth,"locus YOR270C, strain vph1, hits give low values",1.07
same,normalized growth,"locus YOR290C, strain snf2, hits give low values",1.01
same,normalized growth,"locus YOR316C, strain cot1, hits give low values",0.984
same,normalized growth,"locus YPL051W, strain arl3, hits give low values",1.02
same,normalized growth,"locus YPL055C, strain LGE1, hits give low values",1.04
same,normalized growth,"locus YPL078C, strain atp4, hits give low values",1.01
same,normalized growth,"locus YPL106C, strain sse1, hits give low values",1.06
same,normalized growth,"locus YPL240C, strain hsp82, hits give low values",1.01
same,normalized growth,"locus YPL241C, strain CIN2, hits give low values",1.01
same,normalized growth,"locus YPL256C, strain CLN2, hits give low values",1.05
same,normalized growth,"locus YPR119W, strain clb2, hits give low values",0.992
same,normalized growth,"locus YPR141C, strain kar3, hits give low values",0.993
same,normalized growth,"locus YPR163C, strain tif3, hits give low values",0.99
same,normalized growth,"locus YPR167C, strain met16, hits give low values",0.985
same,normalized growth,"strain wtn01, hits give low values",0.99
